About 83,000 compounds went through this panel and 20% of them were active in at least one assay; those are over-represented in the sample as a whole.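 How to read the values: 0–100, growth inhibition (40 = 60% inhibited); 0, no net growth; -100 to 0, cell death (-40 = 40% of starting cells died; -100 = all dead).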 Activity calls are given as the source filed them. Rule for the calls: active = growth percent below 10; inactive = the rest.
Tests used:
Assay in all cases: NCI-60 one-dose screen, 48 h (100 = growth as untreated, 0 = no growth, -100 = all killed)
Conditions in all cases: 10 µM unless noted
[1] = tested on: RPMI-8226 leukemia
[2] = tested on: OVCAR-8 ovarian
[3] = tested on: OVCAR-5 ovarian
[4] = tested on: OVCAR-4 ovarian
[5] = tested on: SK-OV-3 ovarian
[6] = tested on: IGROV1 ovarian
[7] = tested on: HS 578T breast
[8] = tested on: NCI/ADR-RES ovarian
[9] = tested on: T-47D breast
[10] = tested on: BT-549 breast
[11] = tested on: MDA-MB-435 melanoma
[12] = tested on: SW-620 colon
[13] = tested on: MCF7 breast
[14] = tested on: HCC-2998 colon
[15] = tested on: KM12 colon
[16] = tested on: HCT-116 colon
[17] = tested on: OVCAR-3 ovarian

Measured: growth

COc1ccc([C@H]2[C@H](O)C(=O)N2c2cc(OC)c(OC)c(OC)c2)cc1O
inactive: [1] 16.5% | [3] 30.1% | [4] 70.3% | [5] 21.4% | [6] 26.7% | [8] 18.6% | [9] 75.8% | [12] 17% | [14] 19.5% | [15] 13.1%
active: [2] -11.5% | [7] 5.02% | [10] -9.8% | [11] -13.1% | [13] 8.66%

COc1cc2c3c(n(CCCNC4CCCCC4)c(=O)c2cc1OC)-c1cc2c(cc1C3=O)OCO2
active: [1] -46.5% | [2] -66.8% | [3] -86.4% | [6] -30.9% | [8] -22.9% | [12] -76.8% | [13] -78.1% | [16] -72.3%
inactive: [4] 93.2% | [5] 104% | [9] 91.5% | [10] 78.2% | [14] 73.3% | [15] 57.4%

Nc1nc(N)c2c(n1)NC(c1ccccc1)CC(c1ccc(Nc3nc(NCCO)nc(Nc4ccc(Cl)cc4)n3)cc1)=N2 (configuration not stated)
active: [1] -56.2% | [2] -20% | [12] -83.3% | [13] -71.3% | [16] -92.7%
inactive: [3] 111% | [4] 57.2% | [5] 116% | [6] 64.3% | [7] 79.9% | [8] 48.4% | [9] 62.1% | [10] 79.3% | [11] 41.8% | [14] 68.9% | [15] 47%

COc1cc(C2CC(c3ccc(Nc4nc(NCCO)nc(Nc5ccc(Cl)cc5)n4)cc3)=Nc3c(N)nc(N)nc3N2)cc(OC)c1OC (configuration not stated)
inactive: [1] 37.5% | [2] 47.6% | [3] 119% | [4] 65.2% | [5] 125% | [6] 62.5% | [7] 35% | [8] 103% | [9] 54.5% | [10] 52.1% | [12] 51.6% | [13] 42.7% | [16] 23.6% | [15] 61.9%

O=C1c2c(c3c4ccc(Br)cc4oc3c3[nH]c4ccccc4c23)C(=O)N1CCO
inactive: [1] 43.3% | [2] 50.4% | [3] 69.9% | [5] 37.4% | [6] 43.4% | [7] 88.5% | [8] 44.7% | [9] 10.5% | [10] 55.3% | [11] 59% | [12] 47% | [13] 18.6% | [16] 39.6% | [14] 77.8% | [15] 65.6%

COc1ccc([C@@H]2[C@@H](O)C(=O)N2c2cc(OC)c(OC)c(OC)c2)cc1
active: [2] 2.57% | [10] -13.4% | [11] -28.6% | [16] 3.82%
inactive: [1] 20.3% | [3] 24.8% | [5] 37.2% | [6] 27.9% | [7] 10.6% | [8] 13.9% | [9] 67.1% | [12] 19.4% | [13] 11.9% | [14] 21.8% | [15] 14%

CS(=O)c1nccc(-c2c(-c3ccc(F)c(OCCc4ccccc4)c3)nc3sccn23)n1 (configuration not stated)
inactive: [1] 55.8% | [2] 93% | [3] 111% | [4] 102% | [5] 102% | [6] 17.7% | [7] 99.8% | [8] 108% | [9] 15.2% | [10] 120% | [11] 111% | [12] 80.5% | [16] 63.2% | [14] 58.6% | [15] 89.2%
active: [13] -1.77%

COc1ccc([C@H]2[C@H](O)C(=O)N2c2cc(OC)c(OC)c(OC)c2)cc1
active: [2] 2.46% | [10] -2.44% | [11] -12.9% | [16] 0.54%
inactive: [1] 22.8% | [3] 29.5% | [4] 69.8% | [5] 37.7% | [6] 29.6% | [7] 16.6% | [8] 18% | [9] 70.2% | [12] 20.3% | [13] 12.4% | [14] 16.3% | [15] 18.8%

C=CCn1c(SCC(=O)Nc2cccc(C(=O)/C=C/c3cc(OC)c(OC)c(OC)c3)c2)nc2ccccc2c1=O
active: [1] -9.52% | [2] -14.7% | [12] 3.18% | [16] -26.4%
inactive: [3] 17.4% | [4] 66.5% | [5] 132% | [6] 49.3% | [8] 27.1% | [9] 66.4% | [10] 75.9% | [11] 21.7% | [13] 18.2% | [14] 82.5% | [15] 46.3%

Cn1cc(-c2nn3cc(-c4cccnc4)nc3s2)c2ccccc21
active: [11] -39.1%
inactive: [1] 30.4% | [2] 36.4% | [3] 36.6% | [4] 76.6% | [5] 50.7% | [6] 40.2% | [7] 31.3% | [8] 18.9% | [9] 27.7% | [10] 22.2% | [12] 17.1% | [13] 15.8% | [14] 60.2% | [15] 29.6%

COc1ccc(NC(=O)Cn2cc(CN3C(=O)c4ccc([N+](=O)[O-])cc4C3=O)nn2)cc1
inactive: [1] 102% | [2] 94.2% | [4] 112% | [5] 93.2% | [6] 107% | [7] 106% | [8] 100% | [9] 95.5% | [10] 111% | [11] 110% | [12] 97.5% | [13] 91.3% | [14] 102% | [15] 106%

O=C1c2c(c3c4cc(O)ccc4oc3c3[nH]c4ccccc4c23)C(=O)N1O
inactive: [2] 12.1% | [3] 72.5% | [4] 22% | [8] 40.7% | [14] 34.6%
active: [1] 4.71% | [5] -17% | [6] 0.286% | [7] -8.67% | [9] -17% | [10] -9.43% | [11] -13.8% | [12] 4.5% | [13] 6.15% | [16] -45.8% | [15] -17.2%

CCOC(=O)Nc1cccc(-n2cnc3cc(-c4ccc(O)cc4)ccc32)c1
active: [8] 7.05% | [11] -16% | [15] 3.22%
inactive: [1] 20.2% | [2] 21.8% | [3] 41.1% | [4] 56% | [5] 34% | [6] 32.3% | [7] 16% | [9] 12.8% | [10] 39.3% | [12] 25.5% | [13] 18.2% | [16] 10.3% | [14] 30.2%

COc1ccc([C@H]2[C@H](O)C(=O)N2c2cc(OC)c(OC)c(OC)c2)cc1Cl
inactive: [1] 19% | [3] 30.3% | [4] 74.4% | [5] 27.3% | [7] 13.6% | [9] 69.9% | [12] 17.8% | [14] 13.8% | [15] 11.3%
active: [2] -12.7% | [8] -10.6% | [10] 1.85% | [11] -0.621% | [13] 9.61% | [16] 2.62%

CCOC(=O)/C=c1\sc2n(c1=O)C1C(NN=2)N(CC)C(=O)N1CC (configuration not stated)
inactive: [1] 64.6% | [2] 84.2% | [3] 84.8% | [4] 91.2% | [5] 89.2% | [17] 14.8% | [7] 61.5% | [8] 53.1% | [9] 84% | [10] 57.7% | [12] 31.7% | [13] 11% | [16] 28.8% | [14] 77.1% | [15] 36%

CS(=O)(=O)c1nccc(-c2c(-c3ccc(F)c(OCc4ccc(F)cc4)c3)nc3sccn23)n1
inactive: [1] 38.8% | [2] 92.1% | [3] 97% | [4] 99.1% | [5] 110% | [6] 82.1% | [7] 85.4% | [8] 98% | [10] 69.8% | [11] 97.3% | [12] 88.2% | [15] 41.5%
active: [9] -18.7% | [13] -6.26% | [14] -63.6%

O=c1cc(-c2ccccc2)nc2sc(-c3c[nH]c4ccc(Br)cc34)nn12
inactive: [1] 112% | [2] 106% | [3] 100% | [4] 105% | [5] 110% | [7] 113% | [8] 101% | [9] 75.2% | [10] 108% | [11] 101% | [12] 105% | [13] 67.9% | [16] 103% | [14] 109% | [15] 103%

COc1ccc(-c2no[n+]([O-])c2Nc2ccccc2Br)cc1
inactive: [1] 93.7% | [2] 90.3% | [3] 108% | [4] 101% | [5] 94.3% | [6] 85.4% | [8] 94.9% | [9] 80% | [10] 113% | [11] 107% | [12] 101% | [13] 84.9% | [16] 93.7% | [14] 111% | [15] 101%

Cc1cc(=O)n2nc(-c3c[nH]c4ccccc34)sc2n1
inactive: [1] 128% | [2] 98.7% | [3] 101% | [5] 103% | [6] 89.9% | [7] 96.4% | [8] 98% | [9] 92.2% | [10] 108% | [11] 103% | [12] 94.4% | [13] 73.2% | [16] 109% | [14] 107% | [15] 101%

— PubChem BioAssay (NCI)
